In PubChem BioAssay (NCATS) one finds max response data, which are given here for 40 molecules.

Structures are written as SMILES. Records with an inconclusive call do not appear. Unmarked numbers belong to inactive results. Calls follow the shape of the dose curve; as a rule, active = well fitted inhibition curve with a large enough effect; inconclusive = small, poorly fitted or top-dose-only effect; inactive = flat fitted curve, though single readings scatter.
% is scaled to controls: 0 for no effect and ±100 for the full control effect.

The test relates to KB-3-1. The test is described as follows: Cytotoxic Profiling of Annotated Libraries Using Quantitative High-Throughput Screening (AID 1296008). Also: nearly all actives have a fitted effect of over 60% in size. Conditions: Five cell lines viability, CellTiter-Glo ATP luminescence, 48-72 h, hits give low values. The text has this:
Cell-based phenotypic screening is a commonly used approach to discover biological pathways, novel drug targets, chemical probes and high-quality hit-to-lead molecules. Many hits identified from high-throughput screening campaign are ruled out through a series of follow-up potency, selectivity/specificity, and cytotoxicity assays. Prioritization of molecules with little or no cytotoxicity for a more in-depth downstream evaluation influence the future direction of projects, so cytotoxicity profiling of the screening libraries at early stage is essential for increasing the likelihood of candidate success. […] For the annotated library, we also examined the primary targets and mechanistic pathways regularly associated with cell death. To our knowledge, this is the first study to use high-throughput screening to profile large libraries for cytotoxicity assessment in both normal and cancer cell lines. In summary, the results generated here constitutes a valuable resource for the scientific community and provides insight on identifying cytotoxic compounds with particular mechanisms of action, and prioritizing compounds with suitable cytotoxicity profile for further evaluation.
A pintool (Kalypsys) was used to transfer 23 nL of compound solution to the 1536-well assay plates. After 48 or 72 hr incubation at 37 degree Celsius, 5% CO2 and 95% humidity, 2.5 uL of CellTiter-Glo (Promega) was dispensed into each well using a dispenser (Aspect Automation, St. Paul, MN) with solenoid valves (Lee Valves, Westbrook CT). Plates were left at room temperature for 10 min before imaging the ATP-coupled luminescence using a ViewLux microplate imager (PerkinElmer, Waltham, MA).
As for `C/C=C/C(=O)N(CC)c1ccccc1C`, the max response was 21.1%. As for `OC[C@@H](O)[C@@H](O)[C@H](O)[C@H](O)CO`, the figure is 5.16%; as for `Cc1c(NC(C)C)c(=O)n(-c2ccccc2)n1C`, 6.84%; as for `O=C(O)Cc1ccc(CCNS(=O)(=O)c2ccc(Cl)cc2)cc1`, 0.272%. Regarding `Nc1c2c(nc3c1CCC3)CCCC2`, the max response is -0.45%. In the case of `CN(C/C=C/C#CC(C)(C)C)Cc1cccc2ccccc12`, the max response was -0.279%.

`CN1C[C@@H]2C[C@H]1CN2c1cc2c(cc1F)c(=O)c(C(=O)O)cn2C1CC1`: the max response was -8.4%. In the case of `C[C@]1(Cn2ccnn2)[C@H](C(=O)O)N2C(=O)C[C@H]2S1(=O)=O`, the max response was 13.6%.

In the case of `O=C(O)COC(=O)Cc1ccccc1Nc1c(Cl)cccc1Cl`, the max response was 5.03%. Consider `CC(=O)Oc1cccc(C)c1`, for which the max response is -6.53%. Regarding `Cn1c(=O)c2c(ncn2CCO)n(C)c1=O`, the max response was -5.28%.

Take `CC1CCN(CCCC(=O)c2ccc(F)cc2)CC1`: the max response was -11.3%. As for `CC(N)CCCC(C)(C)O` (stereo not given), the figure is 2.21%; as for `Cc1c(C(=O)NCCO)[n+](=O)c2ccccc2n1[O-]`, -16.8%. `O=c1[nH]c(=O)c2ccccc2o1`: the max response is -4.12%. On to `O=C(c1ccccc1)C(O)c1ccccc1` (stereo not given), for which the max response was -15.7%. As for `Cc1ccsc1C(=CCCN1CCC[C@@H](C(=O)O)C1)c1sccc1C`, the max response was 3.88%.

In the case of `CCN(CC)CC1CCCCN1CC(=O)N1c2ccccc2C(=O)Nc2cccnc21` (stereo not given), the max response is 6.89%. In the case of `NCc1ccc(S(N)(=O)=O)cc1`, the max response was -7.46%. Consider `CC(C)c1cc2c(cc1S(=O)(=O)O)[C@@]1(C)CCC[C@@](C)(C(=O)O)[C@@H]1CC2`, for which the max response is -7.82%. Regarding `COC(=O)N/N=C/c1c[n+]([O-])c2ccccc2[n+]1[O-]`, the max response is -2.23%. Take `CC(=O)Oc1cccc(O)c1`: the max response is -9.73%. For `NC(=O)NC1NC(=O)NC1=O` (stereo not given), the max response is -5.62%.

For the molecule `CCOc1ccccc1O[C@H](c1ccccc1)[C@H]1CNCCO1`, the max response was 2.06%.

For `O=C(O)CCC(=O)O`, the max response was 7.68%. Consider `CCOc1cc(NC(C)=O)ccc1C(=O)OC`, for which the max response was 19.6%. As to `COC(=O)c1cccnc1`, the max response is 10%. Regarding `Cc1cc(C)nc(NS(=O)(=O)c2ccc(N)cc2)n1`, the max response is -0.934%. For the molecule `CCN(CC)S(=O)(=O)c1ccc(C(=O)O)cc1`, the max response was 7.96%. `CC(=O)Nc1ccccc1`: the max response is 12.7%. As to `CC(=O)N1C[C@H](O)C[C@H]1C(=O)O`, the max response is 8.51%. As for `CC(C(=O)O)c1ccc2c(c1)Cc1cccnc1O2` (stereo not given), the max response is -7.45%.

Turning to `Cn1c([N+](=O)[O-])cnc1COC(N)=O`, the max response was -4.93%.

In the case of `CC(=O)OC[C@H]1O[C@@](COC(C)=O)(O[C@H]2O[C@H](COC(C)=O)[C@@H](OC(C)=O)[C@H](OC(C)=O)[C@H]2OC(C)=O)[C@@H](OC(C)=O)[C@@H]1OC(C)=O`, the max response is 2.32%. As to `O=C(NCN1CCOCC1)c1cnccn1`, the max response was -13.5%. With `Cc1ccsc1/C=C/C1=NCCCN1C`, the max response was -0.196%.

Regarding `CCCC(O)C(CC)CO` (stereo not given), the max response is 9.23%. Take `Nc1ncnc(Nc2ccccc2)n1`: the max response was 3.24%. With `CCCCCOC(=O)Nc1nc(=O)n([C@@H]2O[C@H](C)[C@@H](O)[C@H]2O)cc1F`, the max response was -8.69%. Turning to `CC1(c2ccccc2)OC(C(=O)O)=CC1=O` (stereo not given), the max response is 17.3%.
